The panel holds about 83,000 compounds, 20% with a hit somewhere; the sample as a whole holds those more often.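 In brief: 96-well plates, 48 h treatment, single concentration, percent growth endpoint.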 A number with no mark means an inactive call. Activity calls are given as the source filed them. How the source made its calls: active means growth percent below 10; inactive means the rest.
Assays:
Experiment in all cases: NCI-60 one-dose screen, 48 h (100 = growth as untreated, 0 = no growth, -100 = all killed)
Conditions in all cases: 10 µM unless noted
SR leukemia = tested on: SR leukemia
RPMI-8226 leukemia = tested on: RPMI-8226 leukemia
OVCAR-8 ovarian = tested on: OVCAR-8 ovarian
OVCAR-5 ovarian = tested on: OVCAR-5 ovarian
OVCAR-4 ovarian = tested on: OVCAR-4 ovarian
SK-OV-3 ovarian = tested on: SK-OV-3 ovarian
IGROV1 ovarian = tested on: IGROV1 ovarian
OVCAR-3 ovarian = tested on: OVCAR-3 ovarian
HS 578T breast = tested on: HS 578T breast
NCI/ADR-RES ovarian = tested on: NCI/ADR-RES ovarian
T-47D breast = tested on: T-47D breast
BT-549 breast = tested on: BT-549 breast
MDA-MB-435 melanoma = tested on: MDA-MB-435 melanoma
SW-620 colon = tested on: SW-620 colon
MCF7 breast = tested on: MCF7 breast
HCT-116 colon = tested on: HCT-116 colon
HCC-2998 colon = tested on: HCC-2998 colon
KM12 colon = tested on: KM12 colon

| Compound | growth (SR leukemia) | growth (RPMI-8226 leukemia) | growth (OVCAR-8 ovarian) | growth (OVCAR-5 ovarian) | growth (OVCAR-4 ovarian) | growth (SK-OV-3 ovarian) | growth (IGROV1 ovarian) | growth (OVCAR-3 ovarian) | growth (HS 578T breast) | growth (NCI/ADR-RES ovarian) | growth (T-47D breast) | growth (BT-549 breast) [%] | growth (MDA-MB-435 melanoma) | growth (SW-620 colon) | growth (MCF7 breast) | growth (HCT-116 colon) | growth (HCC-2998 colon) | growth (KM12 colon) |
| --- | --- | --- | --- | --- | --- | --- | --- | --- | --- | --- | --- | --- | --- | --- | --- | --- | --- | --- |
| CCOC(=O)Nc1ccc2nc(Sc3ccc(Cl)cc3)sc2c1 | 9.2% (active) | 21.5% | 44.6% | 85.9% | 50.3% | 22.5% | 43.4% | 0.656% (active) | 50.8% | 14% | 36.4% | 58.5 | 1.41% (active) | 29% | 16.7% | 30.5% | 57.1% | 26.9% |
| Cc1ccsc1C(=O)CC(=O)C(F)(F)C(F)(F)C(F)(F)F | 108% | 101% | 102% | 97.4% | 98.6% | 103% | 114% | 110% | 110% | 107% | 101% | 125 | 105% | 103% | 96.6% | 109% | 111% | 107% |
| O=C(N/N=C/c1ccccc1O)c1ccncc1 | 49.4% | 53.9% | 52.3% | 71.1% | 48.9% | 63.1% | 53.8% | 18.2% | 94.3% | 38.1% | 33.6% | 57 | 82.5% | 66.1% | 23.1% | 48.7% | 64.5% | 34.3% |
| O=C(CSc1nc2c(n1Nc1ccccc1)-c1ccccc1SC2)Nc1nccs1 | 82.7% | 90.7% | 97.3% | 103% | 102% | 109% | 91.4% | 98.6% | 93.5% | 90.4% | 97.6% | 127 | 103% | 97.5% | 96.3% | 88.3% | 99.7% | 102% |
| O/N=C1\c2ccccc2-c2ccc(Br)cc21 | 102% | 105% | 105% | 113% | 104% | 113% | 116% | 118% | 158% | 115% | 97.2% | 115 | 113% | 119% | 91.1% | 114% | 102% | 115% |
| CC(C)CCSc1nc(-c2ccc(F)cc2)c(C#N)c(N2CCN(C)CC2)n1 | 67.5% | 80% | 83.2% | 91.3% | 96.7% | 87% | 95.2% | 93.9% | 79.1% | 87.2% | 68.3% | 89 | 93.6% | 90.2% | 83.9% | 79% | 97.2% | 91.7% |
| COc1cc(C2CC(=O)Nc3c2cnn3C)cc(OC)c1OC (configuration not stated) | 103% | 112% | 103% | 109% | 113% | 95.1% | 108% | 106% | 111% | 105% | 96.1% | 99.4 | 105% | 108% | 97.1% | 100% | 108% | 105% |
| O=C(/C=C/c1cn(-c2ccccc2)nc1-c1ccccc1)OCc1cn(-c2cccc([N+](=O)[O-])c2)nn1 | 87.4% | 80.4% | 82.6% | 94.1% | 83.3% | 83.5% | 98.2% | 96.8% | 89.9% | 95.4% | 78.2% | 94.7 | 94% | 90.6% | 86.8% | 82.3% | 96.7% | 98.6% |
| CC1=C(/C=C/C(C)=C/C=C(C(=O)O)\C(C)=C\C(=O)O)C(C)(C)CCC1 | 95.7% | 92% | 99.4% | 97% | 115% | 103% | 99.2% | 110% | 105% | 102% | 101% | 100 | 116% | 108% | 93.8% | 105% | 108% | 110% |
| COc1cc(OC)c(Cl)cc1N | 109% | 104% | 104% | 111% | 109% | 100% | 114% | 103% | 77.9% | 109% | 98.8% | 123 | 98.2% | 102% | 95.5% | 106% | 106% | 107% |
| CCCCCN(CCCCC)C(=O)C(CCC(=O)O)NC(=O)c1ccc(Cl)c(Cl)c1 (configuration not stated) | 94.4% | 118% | 106% | 102% | 115% | 114% | 107% | 113% | 102% | 106% | 102% | 132 | 112% | 106% | 96.7% | 112% | 113% | 114% |
| CS(=O)(=O)c1ccc(C(=O)N/N=C/c2ccccc2O)cc1 | 20.4% | 48.7% | 27.9% | 64.7% | 43.6% | 39.9% | 41% | 22.8% | 81.5% | 29.9% | 52.4% | 53 | 59.7% | 43.3% | 22.5% | 29.1% | 47.3% | 34.1% |
| CCn1c(Cc2ccccc2Nc2c(Cl)cccc2Cl)nnc1SCC(=O)Nc1cccc(OC)c1 | 87.1% | 63.2% | 89.8% | 82.9% | 78.7% | 85.4% | 67% | 96% | 72% | 86.1% | 58.9% | 98.8 | 93.4% | 85.3% | 84% | 66.5% | 100% | 88% |
| COc1ccccc1CNCCCN1C(=O)c2ccc3c4c(ccc(c24)C1=O)C(=O)N(CCCOCCCCOCCCN)C3=O | 7.67% (active) | -5.62% (active) | -14.6% (active) | -55.9% (active) | -97.1% (active) | 25.3% | -51.8% (active) | -95% (active) | 19.1% | -8.07% (active) | -56.8% (active) | 27.4 | -84.6% (active) | -60.6% (active) | -69.6% (active) | -68.7% (active) | -53.5% (active) | -59% (active) |
| COc1cc(/C=C2\CN(C(=O)OC(C)(C)C)C/C(=C\c3ccc(O)c(OC)c3)C2=O)ccc1O | 79.9% | 71.8% | 89.6% | 107% | 97.6% | 105% | 110% | 98.6% | 91.3% | 102% | 92.1% | 85.4 | 99.4% | 99.9% | 85.9% | 68.6% | 106% | 99.1% |
| C/C(=N\NC(=O)CSc1nc2ccccc2c(=O)n1CCc1ccc(S(N)(=O)=O)cc1)c1ccc(Br)cc1 | 51.1% | 49.7% | 34.6% | 111% | 71.3% | 96.4% | 100% | 128% | 90.8% | 79.1% | 91.9% | 93.9 | 78.3% | 77.3% | 80.5% | 41.2% | 90.7% | 74.1% |
| CCOC(=O)C1OC2(CCCC2)OC1C(=O)OCC (configuration not stated) | 104% | 84.8% | 108% | 110% | 118% | 105% | 96.6% | 122% | 105% | 117% | 98.4% | 98.9 | 112% | 113% | 98.2% | 98% | 104% | 104% |
| Oc1c(C(Nc2ccccc2Br)c2ccccc2)ccc2cccnc12 (configuration not stated) | 1.95% (active) | 45.8% | 23.5% | 44.5% | 31.4% | 35.2% | 20.1% | 32.8% | 59.2% | 2.07% (active) | 29.9% | 28.3 | 35.7% | 33.7% | 21% | 20% | 30.1% | 32.3% |
| CNC(=O)OC1C(O[C@H]2C[C@H]3[C@@H]4CC=C5C[C@@H](O)CC[C@]5(C)[C@H]4CC[C@]3(C)[C@H]2[C@H](C)C(=O)CCC(C)C)OCC(O)C1OC1OCC(O)C(O)C1OC(=O)c1ccc(OC)cc1 (some centres not stated) | 1.47% (active) | -25.5% (active) | 35.5% | 38.8% | 55.8% | -20.6% (active) | 28.3% | 62.7% | -5.93% (active) | 82.8% | 10.2% | 18.3 | -25.7% (active) | -37.2% (active) | 3.66% (active) | 8.61% (active) | 67.3% | 36.5% |

— PubChem BioAssay (NCI)
